This note sets out measurements from PubChem BioAssay AID1259240 (Keith Lab, Institute of Cancer Science, University of …, 2017).

The structures appear in SMILES notation. A number with no mark means an inactive call. The source made the active and inactive calls. Rule as the data show it: active = fold change mostly below about -2 (no sharp cut-off); inactive = mostly above about -1.8.

A short description of this experiment: modulation of TERT promoter-driven luciferase – cell-based, luciferase reporter, human, primary screen (AID 1259240). The conditions noted are these: A2780 TERT promoter luciferase reporter, 16 h; at 20 µM, fold versus average of vehicle-only wells.
`COc1ccc(-n2c(C)c(C(C)=O)c3cc(OCC(N)=O)ccc32)cc1`: the fold change is -1.38.

As for `CCOc1ccc(Oc2nc(NC(C)(C)C)nc(N3CCOCC3)n2)nn1`, the fold change was 1.49.

Consider `CCn1ncc(CNC(=O)c2cnn3c(C(F)F)cc(-c4ccc(C)cc4)nc23)c1C`, for which the fold change was 1.02. Still for that read-out and setting: the result for `Cc1cc(S(=O)(=O)n2nc(-c3cccc(F)c3)cc2N)ccc1F` reads -1.3. On to `CC(CCc1ccco1)NC(=O)Cn1ncc2c1-c1ccccc1OC2` (stereo not drawn), for which the fold change is 1.12.

As to `O=C(O)CCC(=O)N1CCc2cc(S(=O)(=O)N3CCc4ccccc4C3)ccc21`, the fold change was 1.93. Take `O=C(Cn1ncc2c3ccccc3n(Cc3ccccc3)c2c1=O)N1CCOCC1`: the fold change was -1.17. Still for that read-out and setting: the same measure for `Cc1nc2cc(-c3cccc(F)c3)nn2c(C)c1CCC(=O)N1CCc2ccccc21`: -2.84 (active). For `CCCCN(CC)S(=O)(=O)c1ccc2c(c1)n(C)c(=O)c(=O)n2C`, the fold change was 1.13. Regarding `Cc1cc(C)cc(NC(=O)CC(C)CC2=NS(=O)(=O)c3ccccc3N2)c1` (stereo not drawn), the fold change is -1.03. On to `CCOC(=O)C1CCCN(c2c(NCCN(C)C)c(=O)c2=O)C1` (stereo not drawn), for which the fold change was 1.36. Regarding `Cc1ccc(-c2nnc3c4ccccc4c(C)nn23)cc1S(=O)(=O)NCC1CCCO1` (stereo not drawn), the fold change was 1.3.

With `CS(=O)(=O)Nc1ccc(C2=NN(S(C)(=O)=O)C(c3ccccc3)C2)cc1` (stereo not drawn), the fold change was 1.5. Same read-out and setting: the result for `O=C(CC1(O)C(=O)Nc2ccccc21)c1cc2ccccc2o1` (stereo not drawn) reads 1.08; that for `O=C(Nc1ccc(F)cc1)C(=O)Nc1ccc2nc3n(c(=O)c2c1)CCCCC3`, -1.07. `O=C(NC1CCCCCC1)C1CCC(CNc2c(NC3CCCCC3)c(=O)c2=O)CC1` (stereo not drawn): the fold change was -1.28. The same measure, in the same setting: the result for `Fc1ccccc1Nc1nc2ccccc2n2nnnc12` reads 1.5. The same measure, in the same setting: the result for `Cn1c(=O)oc2cc(S(=O)(=O)N3CCCC(C(=O)NCCN4CCCC4)C3)ccc21` (stereo not drawn) reads 1.73; that for `COc1ccc(NC(=O)Nc2ccc3snnc3c2)cc1OC`, 1.08.

On to `CC(C)CNC(=O)CCN1C(=O)c2ccccc2S1(=O)=O`, for which the fold change is -2.25 (active).

On to `C=CCNc1nc2c(c(=O)[nH]c(=O)n2C)n1CCOc1ccccc1`, for which the fold change is -1.07. For the compound `COc1ccc2cc(S(=O)(=O)c3ccc(Cl)cc3)c(=O)oc2c1`, the fold change is -2.33 (active). Consider `CC1=C(C(N)=O)C(c2ccc(O)cc2)n2nc(CCCO)nc2N1` (stereo not drawn), for which the compound was classed as inactive.
